Compound activity from PubChem BioAssay.
FBW7 act = human FBW7 E3 ligase activation, primary screen. Q969H0. AlphaScreen FBW7–phospho-cyclin E peptide binding, activator screen. normalized activity (activation), % at 26.1 µM. hit rate 0.13% among 650,000. AID 1259310; in the data active means normalized activity above about 1.9%;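 further: purified mutant Fbw7 with reduced substrate affinity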
Target sequence (Q969H0 whole entry, looked up): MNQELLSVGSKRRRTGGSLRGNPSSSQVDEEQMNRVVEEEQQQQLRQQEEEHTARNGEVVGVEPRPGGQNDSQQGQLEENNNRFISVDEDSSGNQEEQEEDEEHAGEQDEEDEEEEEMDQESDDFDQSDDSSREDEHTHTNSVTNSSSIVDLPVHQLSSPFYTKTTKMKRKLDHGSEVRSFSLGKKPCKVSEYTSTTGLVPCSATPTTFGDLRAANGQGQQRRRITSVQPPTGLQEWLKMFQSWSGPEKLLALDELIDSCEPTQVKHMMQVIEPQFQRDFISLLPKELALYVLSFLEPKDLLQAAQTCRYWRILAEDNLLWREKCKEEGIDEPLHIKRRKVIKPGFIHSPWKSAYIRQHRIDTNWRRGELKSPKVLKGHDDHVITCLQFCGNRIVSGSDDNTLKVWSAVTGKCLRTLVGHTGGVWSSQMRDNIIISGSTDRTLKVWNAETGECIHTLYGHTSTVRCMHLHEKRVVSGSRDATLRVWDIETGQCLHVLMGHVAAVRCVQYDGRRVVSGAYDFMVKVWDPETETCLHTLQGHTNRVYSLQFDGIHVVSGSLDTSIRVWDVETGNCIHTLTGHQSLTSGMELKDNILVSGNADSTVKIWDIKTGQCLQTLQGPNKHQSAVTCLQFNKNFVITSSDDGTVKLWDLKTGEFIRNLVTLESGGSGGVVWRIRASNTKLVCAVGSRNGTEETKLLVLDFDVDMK
GPR151 ag = activators of human GPR151. hit rate 1% among 650,000. PathHunter beta-arrestin GPR151 cells, luminescence. Q8TDV0. activation, % at 11.2 µM; in the data active means activation above about 4.9%
TEAD-YAP block = TEAD-YAP interaction inhibition; inhibition, % at 9.12 µM; hit rate 1.4% among 640,000; HEK-TIYL cells, TEAD-Gal4/YAP UAS-luciferase luminescence; in the data active means inhibition above about 32%
MITF primary = human MITF inhibition, primary screen | O75030 | AlphaScreen MITF homodimerization, bead proximity signal | inhibition, % at 2.6 µM | hit rate 0.91% among 650,000 | AID 1259374; in the data active means inhibition above about 50%
GPR151 confirm = human GPR151 activation, confirmation screen; shares compounds with GPR151 ag; GPR151 PathHunter beta-arrestin cells, luminescence, 90 min; % of EA-reagent control over plate median; activation, % at 11.2 µM; 6,700 tested, under 10 active;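 active means mean percent activation across replicates above the confirmation screen cutoff of 4.91%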
GPR119 ag = GPR119 activation, counter-screen for GPR151 activators. shares compounds with GPR151 ag. GPR119 PathHunter beta-arrestin cells, luminescence, 90 min; 0 = compound-well median, 100 = enzyme-acceptor control. activation, % at 11.2 µM. hit rate 0.3% among 6,700;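 active means mean percent activation in the counterscreen above 29.09%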;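 further: counterscreen on off-target GPR119 to flag nonselective hits from the GPR151 activator screen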
Of the large screens only hits and unclear results are named; the others gave an inactive call (follow-up assays come after a bar, where shown); ! = a repeat was not active. Compounds with a hit are over-represented: about 3.5% of the library has one in this group of screens.

Cc1ccc(S(=O)(=O)/N=C2/NC(=O)/C(=C/c3ccco3)S2)cc1	none
O=C(CCc1c[nH]c2ccccc12)Nn1c(SCC(=O)c2ccccc2)nc2ccccc2c1=O	none
Cc1ccc(C2=NS(=O)(=O)N(C)C(C(=O)N(C)C3CCCCC3)=C2)cc1	none
O=C(N1CCCC1)N1c2ccccc2Sc2ccccc21	none
O=C(Cc1ccccc1[N+](=O)[O-])NNC(=O)Nc1ccc2c(c1)OCO2	GPR151 ag 5.1 | GPR151 confirm inactive | GPR119 ag inactive
Cn1c(COc2ccccc2)c(C#N)c2ccccc21	none
COc1ccc(NC(=O)COc2ccc3c(=O)c(-c4ccc(F)cc4)coc3c2)cc1	GPR151 ag 5.4 | GPR151 confirm inactive | GPR119 ag inactive
COCC(C)NCC(O)COc1cc(Cl)ccc1Cl (stereo not given)	GPR151 ag 14 | GPR151 confirm inactive | GPR119 ag inactive
COc1ccccc1N1CCN(C2CCCN(Cc3ccccc3O)C2)CC1 (stereo not given)	GPR151 ag 8.0 | GPR151 confirm inactive | GPR119 ag inactive
Cc1ccc(C(=O)NCN2CCN(c3ccccc3)CC2)cc1	GPR151 ag 6.0 | GPR151 confirm inactive | GPR119 ag inactive
CCOC(=O)N1CCC(NC(=O)c2ccc(N3CC4CC(C3)c3cccc(=O)n3C4)c(NC(=O)c3ccncc3)c2)CC1 (stereo not given)	GPR151 ag 4.9 | GPR151 confirm inactive | GPR119 ag inactive
COc1ccccc1OCC(O)CN1C(C)(C)CCCC1(C)C (stereo not given)	none
CCOc1ccc(C(=O)OC(C)CN2CCOCC2)cc1 (stereo not given)	none
N#Cc1ccc(OCC(=O)OCC(=O)Nc2ncc(Cl)cc2Cl)cc1	GPR151 ag 5.6 | GPR151 confirm inactive | GPR119 ag inactive
O=C(c1cnn2c1NC(c1cccs1)CC2C(F)(F)F)N1CCc2ccccc2C1 (stereo not given)	GPR151 ag 5.5 | GPR151 confirm inactive | GPR119 ag inactive
COc1ccc(/C=C2/SC(N)=NC2=O)c(OC)c1	none
COc1ccc(CNc2nc3nc(C)cc(=O)n3[nH]2)cc1	none
COc1cc(-c2cnc3c(Nc4ccc5[nH]ccc5c4)nccn23)cc(OC)c1OC	none
CCCNc1nc(Nc2nccc3ccccc23)ncc1C	GPR151 ag 5.1, TEAD-YAP block 39 | GPR151 confirm inactive | GPR119 ag inactive
CC(Oc1ccc(Br)cc1)C(=O)Nc1ccc(C(N)=O)cc1 (stereo not given)	GPR151 ag 5.7 | GPR151 confirm inactive | GPR119 ag inactive
CC(C)(C)c1ccc(OCCCC(=O)Nc2sc3c(c2C(N)=O)CCCC3)cc1	GPR151 ag 6.5 | GPR151 confirm inactive | GPR119 ag inactive
COc1ccccc1-n1nc(C(=O)Nc2ccc(Cl)cn2)c2ccccc2c1=O	GPR151 ag 7.6 | GPR151 confirm inactive | GPR119 ag inactive
CCN(CC)C(=O)CN1C(=O)C(O)(CC(=O)c2ccccc2)c2ccccc21 (stereo not given)	GPR151 ag 7.6 | GPR151 confirm inactive | GPR119 ag inactive
Cn1c(=O)c2c(ncn2Cc2ccc(C#N)cc2)n(C)c1=O	none
Cc1c(C(=O)N/N=C/c2cccc(OC(=O)N3CCOCC3)c2)nnn1-c1nonc1N	none
O=C(NCC(c1ccc2c(c1)OCO2)N1CCN(c2ccccc2F)CC1)c1cnccn1 (stereo not given)	GPR151 ag 5.5 | GPR151 confirm inactive | GPR119 ag inactive
O=Cc1cn(CC(=O)NCCc2ccccc2)c2ccccc12	GPR151 ag 7.0 | GPR151 confirm inactive | GPR119 ag inactive
COc1ccc(CCn2c(SCC(=O)c3ccc(F)cc3)nc3ccccc3c2=O)cc1OC	GPR151 ag 5.4 | GPR151 confirm inactive | GPR119 ag inactive
Cc1ccc(NC(=O)CSC2=NC(=O)C(Cc3ccccc3)C(=O)N2)cc1 (stereo not given)	GPR151 ag 11 | GPR151 confirm inactive | GPR119 ag inactive
COc1ccc(-n2c(-c3cccc([N+](=O)[O-])c3)n[nH]c2=S)cc1	none
Cc1ccc(NC(=O)CSc2nc3[nH]ncc3c(=O)n2-c2ccc(Br)cc2)cc1Cl	GPR151 ag 7.5 | GPR151 confirm inactive | GPR119 ag inactive
CCc1nn(C(CC)C(=O)NC2CCCC2)c(=O)c2cc3oc(C)cc3n12 (stereo not given)	GPR151 ag 12.8 | GPR151 confirm inactive | GPR119 ag inactive
CN1CCN(c2ccc(-c3nc(C(=O)Nc4ccccc4)cs3)cc2)CC1	none
COc1ccccc1C1(NC(=O)CCn2nc(C)cc2C)CCCC1	GPR151 ag 5.0 | GPR151 confirm inactive | GPR119 ag inactive
COc1cc(Nc2cc(C)nc(N3CCc4ccccc4C3)n2)cc(OC)c1OC	none
COC(=O)c1cc(Nc2ccc3c(c2)OCO3)c2cc(C)ccc2n1	none
Cc1ccc(-c2nc(-c3cccnc3)no2)c(Cl)c1	none
O=C(CSc1nnc2ccc(-c3cccnc3)nn12)N1CCc2ccccc21	GPR151 ag 5.4 | GPR151 confirm inactive | GPR119 ag inactive
O=C(Nc1cc(C(=O)N2CCCC2)ccc1N1CC2CC(C1)c1cccc(=O)n1C2)c1ccc(F)cc1 (stereo not given)	none
COc1ccc(C2C(C#N)=C(N)Oc3n[nH]c(-c4cc(C)sc4C)c32)c(OC)c1 (stereo not given)	none
CC(c1ccccc1)N1C(=O)C2C(C(=O)Nc3ccc(Cl)cc3)C3C=CC2(O3)C1C(=O)NC1CCCCC1 (stereo not given)	GPR151 ag 5.2 | GPR151 confirm inactive | GPR119 ag inactive
O=C(NNS(=O)(=O)c1ccc(Br)cc1)c1ccccc1	GPR151 ag 5.4 | GPR151 confirm inactive | GPR119 ag inactive
COc1ccc(OCC(=O)Nc2ccc(-c3cc4ccccc4oc3=O)c(C)c2)cc1	none
O=c1c2cc3c(cc2nc(SCc2cccc(F)c2)n1Cc1ccco1)OCO3	none
COc1ccc(F)c(CC2(CCC(=O)NC(C)c3nccs3)CCC(=O)N2)c1 (stereo not given)	none
CC(C)Oc1nc(-c2ccccc2Cl)nc2ccccc12	none
O=C(Nc1ccc2c(c1)OCO2)Nc1ccc(Br)cn1	GPR151 ag 6.5 | GPR151 confirm inactive | GPR119 ag inactive
O=C(CN1C(=O)CCS(=O)c2ccccc21)NCCCc1ccccc1 (stereo not given)	none
CC(C)NC(=O)CN(c1cccc2ccccc12)S(C)(=O)=O	GPR151 ag 8.4 | GPR151 confirm inactive | GPR119 ag inactive
CCc1ccc(-n2c(C)cc(/C=C3/C(=N)N4C=CSC4=NC3=O)c2C)cc1	none
COc1ccc(/C=N/NC(=O)CNC(=O)c2ccccc2Br)cc1OC	GPR151 ag 7.6 | GPR151 confirm inactive | GPR119 ag inactive
CCOC(=O)Nc1nc2ccc(OCC)cc2s1	none
